Data from the supplement of paper PMC4466140.

Target: CaNbp2
Experiment: SPOT peptide array binding signal intensity (averaged, normalized) (arbitrary units (background-subtracted, floor 0; scale differs between SH3 domains)); higher = stronger binding of the SH3 domain to the peptide
In short: (§1)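 GST-fused SH3 domains from four yeast species were expressed in E. coli BL21(DE3), purified on glutathione Sepharose and incubated at 10 μg/ml overnight at 4°C in TBS-based blocking buffer on cellulose membranes carrying synthetic 15-mer peptides, with cysteines replaced by serines. Bound protein was detected with anti-GST antibody, an HRP anti-mouse secondary and luminol, then imaged and quantified with Genespotter. Binding signal is the normalized, background-subtracted spot intensity averaged over replicates, in arbitrary units that differ between domains.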

Binder | SPOT peptide array binding signal intensity
APKREAPKPPANTSP | 1520

Target: CaRvs167
Experiment: as above
In short: as §1

Binder | SPOT peptide array binding signal intensity
APKREAPKPPANTSP | 0.5

Target: CaRvs167-3
Experiment: as above
In short: as §1

Binder | SPOT peptide array binding signal intensity
APKREAPKPPANTSP | 2

Target: CaSho1
Experiment: as above
In short: as §1

Binder | SPOT peptide array binding signal intensity
APKREAPKPPANTSP | ≤ 0

Target: CaSla1-D1-D2
Experiment: as above
In short: as §1

Binder | SPOT peptide array binding signal intensity
APKREAPKPPANTSP | 106

Target: CaSla1-D3
Experiment: as above
In short: as §1

Binder | SPOT peptide array binding signal intensity
APKREAPKPPANTSP | 0.25

Target: ScAbp1
Experiment: as above
In short: as §1

Binder | SPOT peptide array binding signal intensity
APKREAPKPPANTSP | ≤ 0

Target: ScBbc1
Experiment: as above
In short: as §1

Binder | SPOT peptide array binding signal intensity
APKREAPKPPANTSP | 156

Target: ScBem1-D1
Experiment: as above
In short: as §1

Binder | SPOT peptide array binding signal intensity
APKREAPKPPANTSP | 4.5

Target: ScBzz1-D1
Experiment: as above
In short: as §1

Binder | SPOT peptide array binding signal intensity
APKREAPKPPANTSP | 348

Target: ScBzz1-D2
Experiment: as above
In short: as §1

Binder | SPOT peptide array binding signal intensity
APKREAPKPPANTSP | 5

Target: ScCyk3
Experiment: as above
In short: as §1

Binder | SPOT peptide array binding signal intensity
APKREAPKPPANTSP | ≤ 0

Target: ScFus1
Experiment: as above
In short: as §1

Binder | SPOT peptide array binding signal intensity
APKREAPKPPANTSP | ≤ 0

Target: ScHof1
Experiment: as above
In short: as §1

Binder | SPOT peptide array binding signal intensity
APKREAPKPPANTSP | ≤ 0

Target: ScHse1
Experiment: as above
In short: as §1

Binder | SPOT peptide array binding signal intensity
APKREAPKPPANTSP | ≤ 0

Target: ScLsb1
Experiment: as above
In short: as §1

Binder | SPOT peptide array binding signal intensity
APKREAPKPPANTSP | ≤ 0

Target: ScLsb2
Experiment: as above
In short: as §1

Binder | SPOT peptide array binding signal intensity
APKREAPKPPANTSP | ≤ 0

Target: ScLsb3
Experiment: as above
In short: as §1

Binder | SPOT peptide array binding signal intensity
APKREAPKPPANTSP | 4.5

Target: ScLsb4
Experiment: as above
In short: as §1

Binder | SPOT peptide array binding signal intensity
APKREAPKPPANTSP | ≤ 0

Target: ScMyo3
Experiment: as above
In short: as §1

Binder | SPOT peptide array binding signal intensity
APKREAPKPPANTSP | 616

Target: ScMyo5
Experiment: as above
In short: as §1

Binder | SPOT peptide array binding signal intensity
APKREAPKPPANTSP | 414

Target: ScNbp2
Experiment: as above
In short: as §1

Binder | SPOT peptide array binding signal intensity
APKREAPKPPANTSP | 1140

Target: ScPex13
Experiment: as above
In short: as §1

Binder | SPOT peptide array binding signal intensity
APKREAPKPPANTSP | 47.8

Target: ScRvs167
Experiment: as above
In short: as §1

Binder | SPOT peptide array binding signal intensity
APKREAPKPPANTSP | 1

Target: ScSho1
Experiment: as above
In short: as §1

Binder | SPOT peptide array binding signal intensity
APKREAPKPPANTSP | ≤ 0

Target: ScSla1-D1-D2
Experiment: as above
In short: as §1

Binder | SPOT peptide array binding signal intensity
APKREAPKPPANTSP | 738

Target: ScSla1-D3
Experiment: as above
In short: as §1

Binder | SPOT peptide array binding signal intensity
APKREAPKPPANTSP | 16.2

Target: SpAbp1-D1
Experiment: as above
In short: as §1

Binder | SPOT peptide array binding signal intensity
APKREAPKPPANTSP | 15

Target: SpBbc1
Experiment: as above
In short: as §1

Binder | SPOT peptide array binding signal intensity
APKREAPKPPANTSP | 1

Target: SpBzz1-D1
Experiment: as above
In short: as §1

Binder | SPOT peptide array binding signal intensity
APKREAPKPPANTSP | 86

Target: SpBzz1-D2
Experiment: as above
In short: as §1

Binder | SPOT peptide array binding signal intensity
APKREAPKPPANTSP | 0.25

Target: SpCyk3
Experiment: as above
In short: as §1

Binder | SPOT peptide array binding signal intensity
APKREAPKPPANTSP | ≤ 0

Target: SpHof1
Experiment: as above
In short: as §1

Binder | SPOT peptide array binding signal intensity
APKREAPKPPANTSP | ≤ 0

Target: SpHof1-2
Experiment: as above
In short: as §1

Binder | SPOT peptide array binding signal intensity
APKREAPKPPANTSP | ≤ 0

Target: SpHof1-3
Experiment: as above
In short: as §1

Binder | SPOT peptide array binding signal intensity
APKREAPKPPANTSP | 6.25

Target: SpHse1
Experiment: as above
In short: as §1

Binder | SPOT peptide array binding signal intensity
APKREAPKPPANTSP | 3.5

Target: SpLsb1
Experiment: as above
In short: as §1

Binder | SPOT peptide array binding signal intensity
APKREAPKPPANTSP | ≤ 0

Target: SpLsb4
Experiment: as above
In short: as §1

Binder | SPOT peptide array binding signal intensity
APKREAPKPPANTSP | ≤ 0

Target: SpMyo1
Experiment: as above
In short: as §1

Binder | SPOT peptide array binding signal intensity
APKREAPKPPANTSP | 1270

Target: SpNbp2
Experiment: as above
In short: as §1

Binder | SPOT peptide array binding signal intensity
APKREAPKPPANTSP | 1

Target: SpPex13
Experiment: as above
In short: as §1

Binder | SPOT peptide array binding signal intensity
APKREAPKPPANTSP | ≤ 0

Target: SpRvs167
Experiment: as above
In short: as §1

Binder | SPOT peptide array binding signal intensity
APKREAPKPPANTSP | 2.67

Target: SpSla1-D1-D2
Experiment: as above
In short: as §1

Binder | SPOT peptide array binding signal intensity
APKREAPKPPANTSP | ≤ 0

Target: SpSla1-D3
Experiment: as above
In short: as §1

Binder | SPOT peptide array binding signal intensity
APKREAPKPPANTSP | 0.5
